Experimental data reported in publication PMC5540273 (PLoS ONE, 2017).

What was measured:
Conditions in all cases: concentration: 1 μM, replicates: in singlicate; n = 1
FAK = tested on: T1, FAK
T1 construct: gene PTK2

FER = tested on: FER
FES = tested on: FES
FGFR1 = tested on: FGFR1
FGFR2 = tested on: FGFR2
FGFR3 = tested on: FGFR3
FGFR4 = tested on: FGFR4
FGR = tested on: FGR
FLT1 = tested on: FLT1
FLT3-autoinhibited = tested on: FLT3-autoinhibited
FLT3 = tested on: FLT3
FLT4 = tested on: FLT4
FRK = tested on: FRK
FYN = tested on: FYN
GAK = tested on: GAK
GCN2(Kin.Dom.2,S808G) = tested on: T2, GCN2(Kin.Dom.2,S808G)
T2 construct: gene EIF2AK4

GRK1 = tested on: GRK1
GRK2 = tested on: T3, GRK2
T3 construct: gene ADRBK1

GRK3 = tested on: T4, GRK3
T4 construct: gene ADRBK2

GRK4 = tested on: GRK4
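Note: KINOMEscan kinase panel screen.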

Structure (SMILES)	%Inh (FAK) [%]	%Inh (FER) [%]	%Inh (FES) [%]	%Inh (FGFR1) [%]	%Inh (FGFR2) [%]	%Inh (FGFR3) [%]	%Inh (FGFR4) [%]	%Inh (FGR) [%]	%Inh (FLT1) [%]	%Inh (FLT3-autoinhibited) [%]	%Inh (FLT3) [%]	%Inh (FLT4) [%]	%Inh (FRK) [%]	%Inh (FYN) [%]	%Inh (GAK) [%]	%Inh (GCN2(Kin.Dom.2,S808G)) [%]	%Inh (GRK1) [%]	%Inh (GRK2) [%]	%Inh (GRK3) [%]	%Inh (GRK4) [%]
COC(=O)c1c(-c2ccccc2)c2cc(OC)ccc2c(=O)n1Cc1ccccc1	0	0	22	7	3	3	0	29	0	21	8	9	45	0	6	2	0	0	1	0
O=C(Nc1n[nH]c2nc(-c3nccs3)c(Br)cc12)C1CC1 [SB-742251]	0	0	12	0	0	0	10	29	36	0	88	8	2	3	0	0	1	0	27	0
Cc1ccc(-c2cc(-c3c[nH]nc3-c3ccccn3)ccn2)cc1 [GW684088]	0	13	21	0	0	30	9	22	5	22	0	0	4	0	80	0	8	0	74	0
COc1ccccc1-c1ccc2c(NC(=O)C3CC3)n[nH]c2n1 [SB-711239]	0	4	22	0	12	8	10	26	6	0	5	0	0	5	14	10	13	0	0	28
CC(C)(C)c1ccc(C(=O)Nc2cn3cc(-c4cccnc4)ccc3n2)cc1	12	0	29	27	21	16	0	19	22	0	65	16	23	0	18	21	41	0	0	0
COc1ccc(C2=C(Nc3cccc(C(=O)O)c3)C(=O)NC2=O)cc1 [SB-390765]	13	0	21	13	13	14	0	6	4	17	23	15	0	0	8	0	30	0	50	14
O=C(Nc1n[nH]c2cc(-c3cccc(F)c3F)ccc12)C1CC1 [SB-733894]	3	0	53	0	0	0	0	61	0	12	0	0	0	0	6	0	44	0	0	0
O=C1NC(=O)C(N2CCc3ccccc32)=C1c1ccccc1Cl [SB-373598]	0	34	15	7	15	33	9	21	6	0	2	20	20	18	0	4	19	0	0	24
Fc1cc(Cl)ccc1Nc1ccnc2cc(-c3ccc(CN4CCCCC4)o3)ccc12 [GW560116]	0	5	0	0	0	0	0	31	15	0	0	0	4	18	35	0	0	0	18	0
Cc1ccc(NC(=O)Nc2cccc(Cl)c2)cc1-c1ccc(C(=O)Nc2ccncc2)cc1 [GSK1398468]	0	6	9	0	0	7	5	30	25	14	1	18	47	8	5	0	0	0	23	0
COc1ccc(CNC(=O)NC2CCN(c3ccnc(Nc4cc(OC)c(OC)c(OC)c4)n3)C2)cc1 (stereo not shown) [GSK1379748]	0	0	7	0	2	9	15	14	20	3	71	26	5	22	16	0	0	0	40	0
